Our source for the z-score values is PubChem BioAssay.

SMILES strings stand for the structures. Unmarked numbers belong to inactive results. The source made the active and inactive calls.

A short description of the assay: growth effects on S. cerevisiae YJM789 – YJM789 clinical isolate, OD600, 24 h, basal, primary screen (AID 1089).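 Also: growth of clinical yeast isolate S. cerevisiae YJM 789 seeded 1000 cells per well; test concentration not given here.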 Particulars: higher = more signal, called active from +8 up or from −8 down.
In the case of `COC(=O)[C@@]1(Cc2ccc(F)cc2)[C@H]2c3cc(C(=O)N4CCCC4)n(CCc4c[nH]c5ccc(OC)cc45)c3C[C@H]2CN1C(=O)c1ccccc1`, the z-score is -0.0567.

Take `COCCOC(=O)N1C(=O)[C@@]2(c3cc(C#CC4(O)CCCCCC4)ccc31)[C@H](C(=O)N1CCCCCCC1)[C@H]1C(=O)O[C@H](c3ccccc3)[C@H](c3ccccc3)N1[C@@H]2c1ccc(OCCO)cc1`: the z-score was 0.474.

Turning to `COC(=O)Cn1c(C(=O)N2CCCC2)cc2c1C[C@H]1CN(C(=O)c3ccccc3)[C@@](Cc3ccc(F)cc3)(C(=O)OC)[C@@H]21`, the z-score is -1.98.

`NC(=O)N1C(=O)C2C(C1=O)C1C=C(c3ccc(CO)cc3)C2C(C2CC2)N1Cc1sc2ccccc2c1Cl` (stereo unspecified): the z-score was 2.22.

For the compound `CC=CC(O)C1C=CC2C(=O)N(C)C(=O)C2N1Nc1ccc([N+](=O)[O-])cc1[N+](=O)[O-]` (stereo unspecified), the z-score was 0.837.

Turning to `CN(C)CCCNC(=O)[C@@]1(c2ccc([N+](=O)[O-])cc2)CC(=O)N(CC23CC4CC(CC(C4)C2)C3)[C@@H]1c1ccc(CO)cc1`, the z-score is -22.2 (active).

For `C=CC1c2cc(O)c(OC)cc2CCN1Cc1sc2ccccc2c1Cl` (stereo unspecified), the z-score is -1.62.

Take `CC(C)C(=C=CC[C@@H](O)c1ccccc1OCCO)C[C@@H](O)COCc1ccccc1`: the z-score was -19.2 (active).

On to `C=CCN1C(=O)[C@]2(CC=C)N=C(c3ccc(OCCCO)cc3)O[C@@H]2c2ccccc21`, for which the z-score is -1.76.

`Cc1ccc(S[C@]2(C(=O)NCc3ccccc3)CC(=O)N(C(C)C)[C@@H]2c2ccc(CO)cc2I)cc1`: the z-score was -2.82.

Regarding `CO[C@H]1O[C@H](CO)[C@@H](OC(=O)Nc2ccc(C(F)(F)F)cc2)[C@H](OC(=O)Nc2ccc3c(c2)OCO3)[C@H]1OC(=O)Nc1ccc2c(c1)OCO2`, the z-score was 0.724.

For `CN1C2C=C(CCCO)C(C3C(=O)N(C(N)=O)C(=O)C32)C1c1cccs1` (stereo unspecified), the z-score is 1.06.

For `COC(=O)C(CC#Cc1ccc2c(c1)[C@]1(C(=O)N2)[C@H](C(=O)O)[C@H]2C(=O)O[C@H](c3ccccc3)[C@H](c3ccccc3)N2[C@@H]1c1ccccc1OCCO)C(=O)OC`, the z-score was 1.93.

As for `CC(C)CCC[C@@H](C)[C@H]1CC[C@@]2(C)C3=C(CC[C@]12C)[C@@]1(C)CC[C@H](OC(=O)c2ccc(Br)cc2)C(C)(C)C1CC3` (stereo partly specified), the z-score was -1.15.

`Cc1ccc(S[C@]2(C(=O)NCCN3CCOCC3)CC(=O)N(Cc3ccccc3C(F)(F)F)[C@@H]2c2ccc(CO)cc2I)cc1`: the z-score is -1.57.

`CCCCN1CC=CC23O[C@@H]4C=CCOC(=O)[C@@H]4[C@H]2C(=O)N(CCCO)[C@@H]3C1=O` (stereo partly specified): the z-score is 0.228.

For the compound `C=C[C@@H](C)[C@H](OC(=O)Nc1ccc(SC)cc1)c1ccc(OCCO)cc1`, the z-score was 0.103.

Take `O=c1cccc(-c2cccc(Cl)c2)o1`: the z-score is -3.86.

Consider `Cc1ccc(S[C@]2(C(=O)NCC(F)(F)F)CC(=O)N(Cc3ccccc3)[C@@H]2c2ccc(CO)cc2)cc1`, for which the z-score was 0.249.

`COc1ccc([Si](C)(C)[C@H]2[C@H](CC(=O)N3Cc4ccccc4C[C@H]3CO)O[C@@]3(C(=O)N(Cc4cccc(N5CCCCC5=O)c4)c4ccccc43)[C@@H]2C)cc1`: the z-score is -2.19.

For the compound `O=C1OCC=C[C@H]2OC34C=CCN(Cn5nnc6ccccc65)C(=O)[C@H]3N(CCCCCCO)C(=O)[C@@H]4[C@@H]12` (stereo partly specified), the z-score is -1.47.

For the compound `COCCOC(=O)N1C(=O)[C@@]2(c3cc(C#Cc4ccc(OC)cc4)ccc31)[C@H](C(=O)N1CCN(c3ncccn3)CC1)[C@H]1C(=O)O[C@H](c3ccccc3)[C@H](c3ccccc3)N1[C@@H]2c1ccccc1OCCO`, the z-score is 3.33.

For the compound `O=C1C2C=CC(C(O)c3cc(C(F)(F)F)cc(C(F)(F)F)c3)N(Nc3ccc([N+](=O)[O-])cc3)C2C(=O)N1c1ccccc1` (stereo unspecified), the z-score was 0.527.

Regarding `CCOC(=O)C[C@H]1[C@H](OC(=O)Cc2ccc3c(c2)OCO3)[C@@H](NC(=O)Cc2ccc(OC)cc2)c2cc(OCCCO)ccc2N1C(=O)c1ccccc1`, the z-score is -0.13.

With `O=C1NCC(=O)N2[C@@H]1C[C@@H](C(=O)O)[C@H]2c1ccc(O)cc1`, the z-score was 0.442.

`C=C(COC)/C(=C/C[C@@H](OC(=O)c1ccncc1)c1cccc(OCCO)c1)c1cnc2ccccc2c1`: the z-score was -19.8 (active).
